Experiment in all cases: DAPPL (digital affinity profiling via proximity ligation, sequencing); 10 mM Tris-HCl pH 7.5, 50 mM NaCl, 1 mM DTT, 4% glycerol, room temperature, 30 min; GST-TFs on glutathione beads, 16-mer random dsDNA library, 0.1% formaldehyde crosslink after washing; high values mean tight binding
Settings in all cases: protein: recombinant; tags: N-terminal GST; dsDNA, one strand shown

The target of test [1] is T1, FLI1 (Homo sapiens, UniProt Q01543 1-452).
T1 sequence: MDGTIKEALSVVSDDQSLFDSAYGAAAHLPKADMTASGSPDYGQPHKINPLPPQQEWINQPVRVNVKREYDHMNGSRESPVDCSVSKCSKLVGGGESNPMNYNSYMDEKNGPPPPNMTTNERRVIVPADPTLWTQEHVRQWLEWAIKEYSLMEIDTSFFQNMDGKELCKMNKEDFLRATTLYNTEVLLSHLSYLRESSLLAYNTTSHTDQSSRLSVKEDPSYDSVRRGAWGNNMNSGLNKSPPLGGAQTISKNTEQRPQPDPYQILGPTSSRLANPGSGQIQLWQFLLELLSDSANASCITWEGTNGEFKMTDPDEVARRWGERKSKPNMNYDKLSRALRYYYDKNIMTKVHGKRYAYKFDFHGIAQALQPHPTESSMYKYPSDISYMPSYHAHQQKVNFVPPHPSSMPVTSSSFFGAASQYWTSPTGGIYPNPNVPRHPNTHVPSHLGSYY
The gist of the method:
(§1)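 Binding signal is given per hexamer as its read frequency for a factor divided by its frequency in the tag-only sample. GST-fused human transcription factors were expressed in yeast, captured on glutathione beads, barcoded with DNA and pooled with that sample, then incubated with 200 nmole of a 16-mer random double-stranded DNA library in Tris/NaCl/DTT/glycerol buffer for 30 min at room temperature. The pools were then washed, crosslinked, proximity-ligated, amplified by PCR and sequenced on an Illumina NextSeq500.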

In test [2] the target is T2, ELK1 (Homo sapiens, UniProt P19419 1-428).
T2 sequence: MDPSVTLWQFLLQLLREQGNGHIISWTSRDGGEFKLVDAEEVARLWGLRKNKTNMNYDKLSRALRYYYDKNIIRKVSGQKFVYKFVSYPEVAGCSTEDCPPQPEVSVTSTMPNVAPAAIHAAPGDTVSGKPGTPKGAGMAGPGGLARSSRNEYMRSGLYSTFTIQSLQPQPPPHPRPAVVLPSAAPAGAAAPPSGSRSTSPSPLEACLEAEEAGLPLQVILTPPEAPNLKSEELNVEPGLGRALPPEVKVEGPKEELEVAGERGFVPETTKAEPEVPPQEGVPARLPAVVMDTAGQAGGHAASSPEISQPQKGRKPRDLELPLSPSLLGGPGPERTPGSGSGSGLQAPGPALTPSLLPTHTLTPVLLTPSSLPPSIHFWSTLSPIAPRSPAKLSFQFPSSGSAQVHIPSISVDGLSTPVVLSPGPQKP
In a few lines:
as §1

The target of test [3] is T3, GABPA (Homo sapiens, UniProt Q06546 1-454).
T3 sequence: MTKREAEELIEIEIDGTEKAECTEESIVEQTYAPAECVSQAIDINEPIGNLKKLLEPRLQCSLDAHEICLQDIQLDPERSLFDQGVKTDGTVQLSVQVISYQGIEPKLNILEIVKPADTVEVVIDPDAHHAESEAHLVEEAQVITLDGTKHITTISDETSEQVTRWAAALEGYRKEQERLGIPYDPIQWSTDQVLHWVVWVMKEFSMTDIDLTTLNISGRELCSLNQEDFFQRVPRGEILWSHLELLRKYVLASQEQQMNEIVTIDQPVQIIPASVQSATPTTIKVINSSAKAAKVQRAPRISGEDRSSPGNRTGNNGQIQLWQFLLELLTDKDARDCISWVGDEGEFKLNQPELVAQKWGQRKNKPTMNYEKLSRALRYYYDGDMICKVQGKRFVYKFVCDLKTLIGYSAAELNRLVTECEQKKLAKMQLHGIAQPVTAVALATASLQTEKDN
In a few lines:
as §1

In test [4] the target is T4, ERG (Homo sapiens, UniProt P11308 1-479).
T4 sequence: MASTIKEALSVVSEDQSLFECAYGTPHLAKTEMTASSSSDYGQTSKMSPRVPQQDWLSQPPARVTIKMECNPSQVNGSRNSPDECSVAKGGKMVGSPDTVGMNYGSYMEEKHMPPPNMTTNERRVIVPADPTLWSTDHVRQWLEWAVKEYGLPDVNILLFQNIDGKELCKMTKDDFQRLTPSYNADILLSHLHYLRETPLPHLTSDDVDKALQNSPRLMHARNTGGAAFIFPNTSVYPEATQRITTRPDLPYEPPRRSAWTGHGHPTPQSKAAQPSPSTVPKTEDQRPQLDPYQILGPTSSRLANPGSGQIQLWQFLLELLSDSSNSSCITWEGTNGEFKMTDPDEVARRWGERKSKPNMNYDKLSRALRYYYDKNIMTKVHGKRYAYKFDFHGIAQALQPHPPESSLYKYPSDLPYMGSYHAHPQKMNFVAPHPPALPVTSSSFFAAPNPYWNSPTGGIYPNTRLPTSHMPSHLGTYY
The gist of the method: as §1

Test [5] deals with ELF1 (Homo sapiens, UniProt P32519 1-619). The gist of the method: as §1
In test [6] the target is T5, EHF (Homo sapiens, UniProt Q9NZC4 1-300).
T5 sequence: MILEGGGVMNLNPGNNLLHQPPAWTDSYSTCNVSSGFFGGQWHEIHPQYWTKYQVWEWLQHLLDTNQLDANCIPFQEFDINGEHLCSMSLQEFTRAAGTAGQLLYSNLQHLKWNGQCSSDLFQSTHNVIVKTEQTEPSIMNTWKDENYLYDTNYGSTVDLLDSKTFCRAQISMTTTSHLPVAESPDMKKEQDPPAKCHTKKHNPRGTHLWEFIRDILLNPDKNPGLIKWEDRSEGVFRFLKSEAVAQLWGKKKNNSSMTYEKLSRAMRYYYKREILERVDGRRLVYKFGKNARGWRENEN
The gist of the method: as §1

The target of test [7] is SPI1 (Homo sapiens, UniProt P17947 1-270). In a few lines:
as §1

The target of test [8] is SPIB (Homo sapiens, UniProt Q01892 1-262). In a few lines:
as §1

Test [9] deals with T6, ELK3 (Homo sapiens, UniProt P41970 1-407).
T6 sequence: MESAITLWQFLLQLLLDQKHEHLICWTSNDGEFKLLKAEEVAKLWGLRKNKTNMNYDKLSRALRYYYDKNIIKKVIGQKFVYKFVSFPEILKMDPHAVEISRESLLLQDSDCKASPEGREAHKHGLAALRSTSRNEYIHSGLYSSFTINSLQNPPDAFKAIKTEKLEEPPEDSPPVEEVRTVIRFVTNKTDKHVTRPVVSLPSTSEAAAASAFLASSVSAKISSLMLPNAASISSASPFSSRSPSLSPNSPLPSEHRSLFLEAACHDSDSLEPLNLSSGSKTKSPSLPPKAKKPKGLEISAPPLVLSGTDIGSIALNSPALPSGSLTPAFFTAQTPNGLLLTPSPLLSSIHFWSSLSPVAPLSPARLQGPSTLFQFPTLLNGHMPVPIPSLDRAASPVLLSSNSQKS
In a few lines: as §1

We go through eight sequences from publication PMC7862700, “An all-to-all approach to the identification of sequence-specific readers for epigenetic DNA modifications on cytosine”.

Sequence of ELF1 (P32519 whole entry): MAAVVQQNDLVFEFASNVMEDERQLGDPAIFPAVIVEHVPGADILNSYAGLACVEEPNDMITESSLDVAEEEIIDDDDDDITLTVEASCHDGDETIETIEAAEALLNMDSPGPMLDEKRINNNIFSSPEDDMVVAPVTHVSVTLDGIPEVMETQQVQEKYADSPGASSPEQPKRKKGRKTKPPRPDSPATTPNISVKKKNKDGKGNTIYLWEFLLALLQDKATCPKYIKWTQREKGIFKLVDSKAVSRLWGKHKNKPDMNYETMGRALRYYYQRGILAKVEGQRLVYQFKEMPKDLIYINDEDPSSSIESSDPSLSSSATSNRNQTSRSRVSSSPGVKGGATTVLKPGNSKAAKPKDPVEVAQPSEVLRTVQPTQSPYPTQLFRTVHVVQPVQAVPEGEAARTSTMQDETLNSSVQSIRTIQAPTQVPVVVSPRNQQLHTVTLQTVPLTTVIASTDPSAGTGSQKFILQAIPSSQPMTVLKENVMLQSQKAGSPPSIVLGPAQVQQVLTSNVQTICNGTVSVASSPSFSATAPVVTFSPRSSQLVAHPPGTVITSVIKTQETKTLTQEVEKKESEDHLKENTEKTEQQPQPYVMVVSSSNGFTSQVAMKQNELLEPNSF
Sequence of SPIB (Q01892 whole entry): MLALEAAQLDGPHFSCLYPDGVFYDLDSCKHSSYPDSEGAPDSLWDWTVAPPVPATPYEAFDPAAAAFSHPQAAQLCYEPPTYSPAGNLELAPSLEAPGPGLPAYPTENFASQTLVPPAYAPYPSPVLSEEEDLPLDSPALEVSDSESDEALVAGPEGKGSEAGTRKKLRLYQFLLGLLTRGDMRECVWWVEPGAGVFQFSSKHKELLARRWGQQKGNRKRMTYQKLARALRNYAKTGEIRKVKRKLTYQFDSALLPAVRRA

In the case of AGCACT, the binding signal is 1.38 fold enrichment (6-mer frequency, TF over GST control) in test [1]; 1.52 fold enrichment (6-mer frequency, TF over GST control) in test [2]; 1.41 fold enrichment (6-mer frequency, TF over GST control) in [3]; 1.48 fold enrichment (6-mer frequency, TF over GST control) in [4]; 1.4 fold enrichment (6-mer frequency, TF over GST control) in test [5]; 1.36 fold enrichment (6-mer frequency, TF over GST control) in test [6]. Moreover, the binding signal is 1.4 fold enrichment (6-mer frequency, TF over GST control) in [7]; 1.44 fold enrichment (6-mer frequency, TF over GST control) in [8]; 1.62 fold enrichment (6-mer frequency, TF over GST control) in [9].

For the sequence ACAAAT, the binding signal in [1] is 1.09 fold enrichment (6-mer frequency, TF over GST control); in test [2], 1.18 fold enrichment (6-mer frequency, TF over GST control); in test [3], 1.12 fold enrichment (6-mer frequency, TF over GST control); in [4], 1.15 fold enrichment (6-mer frequency, TF over GST control); in [5] it was 1.15 fold enrichment (6-mer frequency, TF over GST control); in [6], 1.19 fold enrichment (6-mer frequency, TF over GST control). The binding signal in test [7] was 1.17 fold enrichment (6-mer frequency, TF over GST control); in test [8], 1.11 fold enrichment (6-mer frequency, TF over GST control); in test [9], 1.14 fold enrichment (6-mer frequency, TF over GST control).

As to TCTATC, the binding signal in test [1] was 1.25 fold enrichment (6-mer frequency, TF over GST control); in test [2], 1.27 fold enrichment (6-mer frequency, TF over GST control); in test [3] it was 1.21 fold enrichment (6-mer frequency, TF over GST control); in [4] it was 1.21 fold enrichment (6-mer frequency, TF over GST control); in test [5], 1.25 fold enrichment (6-mer frequency, TF over GST control); in test [6], 1.19 fold enrichment (6-mer frequency, TF over GST control). In addition, the binding signal in test [7] was 1.22 fold enrichment (6-mer frequency, TF over GST control); in test [8], 1.17 fold enrichment (6-mer frequency, TF over GST control); in test [9] it was 1.37 fold enrichment (6-mer frequency, TF over GST control).

With CTTAGC, the binding signal in test [1] is 1.22 fold enrichment (6-mer frequency, TF over GST control); in [2], 1.17 fold enrichment (6-mer frequency, TF over GST control); in test [3] it was 1.26 fold enrichment (6-mer frequency, TF over GST control); in test [4], 1.22 fold enrichment (6-mer frequency, TF over GST control); in test [5], 1.22 fold enrichment (6-mer frequency, TF over GST control); in test [6], 1.25 fold enrichment (6-mer frequency, TF over GST control). Also, the binding signal in [7] was 1.21 fold enrichment (6-mer frequency, TF over GST control); in test [8], 1.21 fold enrichment (6-mer frequency, TF over GST control); in test [9], 1.22 fold enrichment (6-mer frequency, TF over GST control).

For the sequence TTCTGG, the binding signal in [1] is 1.36 fold enrichment (6-mer frequency, TF over GST control); in test [2], 1.16 fold enrichment (6-mer frequency, TF over GST control); in [3], 1.32 fold enrichment (6-mer frequency, TF over GST control); in test [4] it was 1.31 fold enrichment (6-mer frequency, TF over GST control); in [5], 1.14 fold enrichment (6-mer frequency, TF over GST control); in [6] it was 1.2 fold enrichment (6-mer frequency, TF over GST control). The binding signal was 1.24 fold enrichment (6-mer frequency, TF over GST control) in [7]; 1.18 fold enrichment (6-mer frequency, TF over GST control) in test [8]; 1.48 fold enrichment (6-mer frequency, TF over GST control) in test [9].

As for GCCCTT, the binding signal in test [1] is 1.23 fold enrichment (6-mer frequency, TF over GST control); in test [2], 1.11 fold enrichment (6-mer frequency, TF over GST control); in test [3], 1.18 fold enrichment (6-mer frequency, TF over GST control); in test [4], 1.16 fold enrichment (6-mer frequency, TF over GST control); in test [5], 1.25 fold enrichment (6-mer frequency, TF over GST control); in [6] it was 1.19 fold enrichment (6-mer frequency, TF over GST control). The binding signal was 1.22 fold enrichment (6-mer frequency, TF over GST control) in [7]; 1.28 fold enrichment (6-mer frequency, TF over GST control) in [8]; 1.24 fold enrichment (6-mer frequency, TF over GST control) in test [9].

With GTATTT, the binding signal was 1.47 fold enrichment (6-mer frequency, TF over GST control) in [1]; 1.61 fold enrichment (6-mer frequency, TF over GST control) in [2]; 1.48 fold enrichment (6-mer frequency, TF over GST control) in [3]; 1.67 fold enrichment (6-mer frequency, TF over GST control) in test [4]; 1.53 fold enrichment (6-mer frequency, TF over GST control) in test [5]; 1.6 fold enrichment (6-mer frequency, TF over GST control) in [6]. Besides, the binding signal in test [7] was 1.55 fold enrichment (6-mer frequency, TF over GST control); in test [8] it was 1.61 fold enrichment (6-mer frequency, TF over GST control); in test [9], 1.75 fold enrichment (6-mer frequency, TF over GST control).

In the case of CTGAAA, the binding signal in [1] was 1.16 fold enrichment (6-mer frequency, TF over GST control); in test [2] it was 1.14 fold enrichment (6-mer frequency, TF over GST control); in test [3], 1.1 fold enrichment (6-mer frequency, TF over GST control); in test [4] it was 1.04 fold enrichment (6-mer frequency, TF over GST control); in [5], 1.19 fold enrichment (6-mer frequency, TF over GST control); in test [6] it was 1.09 fold enrichment (6-mer frequency, TF over GST control). For the same sequence, the binding signal in [7] is 1.19 fold enrichment (6-mer frequency, TF over GST control); in test [8], 1.24 fold enrichment (6-mer frequency, TF over GST control); in [9], 1.03 fold enrichment (6-mer frequency, TF over GST control).
